Assay results as given in PubChem BioAssay (EPA / NIEHS).
Records with an inconclusive call do not appear. Active and inactive are the calls of the source. Rule for the calls: active = hit-call score of the fitted dose curve at least 0.9, where 1 is the maximum; inconclusive = response in the unintended direction; inactive = score below 0.9.

How the values were obtained:
[1] = biological target: rat Thyrotropin Releasing Hormone Receptor (TRH), Trhr (gene 25570) (UniProt Q01717); test: NVS_GPCR_rTRH: NovaScreen (NVS) G Protein-Coupled Receptor Assay for rat Thyrotropin Releasing Hormone Receptor (TRH) (AID 2283329);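 note: hit means lower bound tracer signal versus DMSO baseline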
Sequence of rat Thyrotropin Releasing Hormone Receptor (TRH), Trhr (gene 25570) (Q01717 whole entry, looked up): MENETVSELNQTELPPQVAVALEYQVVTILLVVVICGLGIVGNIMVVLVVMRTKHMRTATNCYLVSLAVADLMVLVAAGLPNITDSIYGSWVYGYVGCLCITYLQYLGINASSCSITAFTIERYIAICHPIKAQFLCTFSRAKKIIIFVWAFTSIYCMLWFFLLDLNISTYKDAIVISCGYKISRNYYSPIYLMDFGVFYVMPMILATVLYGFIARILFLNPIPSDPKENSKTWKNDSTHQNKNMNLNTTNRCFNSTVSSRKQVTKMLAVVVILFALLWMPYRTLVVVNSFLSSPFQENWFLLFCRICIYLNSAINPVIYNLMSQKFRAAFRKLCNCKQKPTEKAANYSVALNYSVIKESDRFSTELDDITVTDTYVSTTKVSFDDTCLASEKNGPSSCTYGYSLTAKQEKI
Summary of the method: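 Competitive radioligand binding on rat forebrain membrane preparations, with filtration and scintillation readout after 4 h. Primary testing in duplicate at 25 uM; actives confirmed in concentration-response. DMSO defined baseline.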

[2] = biological target: bovine Estrogen Receptor (ER), ESR1 (gene 407238) (UniProt P49884); test: NVS_NR_bER: NovaScreen (NVS) Nuclear Receptor Binding Assay for bovine Estrogen Receptor (ER) (AID 2283345);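 note: actives lower the bound radioligand count which means they displace the ER ligand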
Sequence of bovine Estrogen Receptor (ER), ESR1 (gene 407238) (P49884 whole entry, looked up): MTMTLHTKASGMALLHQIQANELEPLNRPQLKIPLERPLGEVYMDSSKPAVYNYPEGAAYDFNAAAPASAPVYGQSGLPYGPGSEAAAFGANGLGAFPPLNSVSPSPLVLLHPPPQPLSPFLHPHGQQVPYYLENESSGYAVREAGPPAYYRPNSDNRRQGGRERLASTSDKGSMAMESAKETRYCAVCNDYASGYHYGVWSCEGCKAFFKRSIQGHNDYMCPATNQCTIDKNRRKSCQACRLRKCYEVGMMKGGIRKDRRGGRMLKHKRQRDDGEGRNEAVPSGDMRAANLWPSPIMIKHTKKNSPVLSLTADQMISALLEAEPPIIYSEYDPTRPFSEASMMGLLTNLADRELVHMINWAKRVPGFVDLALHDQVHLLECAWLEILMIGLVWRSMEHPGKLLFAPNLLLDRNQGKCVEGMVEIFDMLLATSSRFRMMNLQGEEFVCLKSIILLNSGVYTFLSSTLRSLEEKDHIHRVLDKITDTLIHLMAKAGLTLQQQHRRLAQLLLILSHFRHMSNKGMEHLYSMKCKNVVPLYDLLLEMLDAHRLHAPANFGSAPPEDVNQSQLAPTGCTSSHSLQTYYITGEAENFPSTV
Summary of the method: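 Displacement of a radioligand from estrogen receptor in bovine uterine membrane preparations; scintillation signal taken at 18 hours, DMSO as baseline. Single-concentration duplicates (25 uM) preceded concentration-response follow-up of actives.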

[3] = biological target: chimpanzee Androgen Receptor (AR), AR (gene 747460) (UniProt O97775); test: NVS_NR_cAR: NovaScreen (NVS) Nuclear Receptor Binding Assay for chimpanzee Androgen Receptor (AR) (AID 2283346);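 note: radioligand displacement from AR measured by scintillation counting in a cell-free assay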
Sequence of chimpanzee Androgen Receptor (AR), AR (gene 747460) (O97775 whole entry, looked up): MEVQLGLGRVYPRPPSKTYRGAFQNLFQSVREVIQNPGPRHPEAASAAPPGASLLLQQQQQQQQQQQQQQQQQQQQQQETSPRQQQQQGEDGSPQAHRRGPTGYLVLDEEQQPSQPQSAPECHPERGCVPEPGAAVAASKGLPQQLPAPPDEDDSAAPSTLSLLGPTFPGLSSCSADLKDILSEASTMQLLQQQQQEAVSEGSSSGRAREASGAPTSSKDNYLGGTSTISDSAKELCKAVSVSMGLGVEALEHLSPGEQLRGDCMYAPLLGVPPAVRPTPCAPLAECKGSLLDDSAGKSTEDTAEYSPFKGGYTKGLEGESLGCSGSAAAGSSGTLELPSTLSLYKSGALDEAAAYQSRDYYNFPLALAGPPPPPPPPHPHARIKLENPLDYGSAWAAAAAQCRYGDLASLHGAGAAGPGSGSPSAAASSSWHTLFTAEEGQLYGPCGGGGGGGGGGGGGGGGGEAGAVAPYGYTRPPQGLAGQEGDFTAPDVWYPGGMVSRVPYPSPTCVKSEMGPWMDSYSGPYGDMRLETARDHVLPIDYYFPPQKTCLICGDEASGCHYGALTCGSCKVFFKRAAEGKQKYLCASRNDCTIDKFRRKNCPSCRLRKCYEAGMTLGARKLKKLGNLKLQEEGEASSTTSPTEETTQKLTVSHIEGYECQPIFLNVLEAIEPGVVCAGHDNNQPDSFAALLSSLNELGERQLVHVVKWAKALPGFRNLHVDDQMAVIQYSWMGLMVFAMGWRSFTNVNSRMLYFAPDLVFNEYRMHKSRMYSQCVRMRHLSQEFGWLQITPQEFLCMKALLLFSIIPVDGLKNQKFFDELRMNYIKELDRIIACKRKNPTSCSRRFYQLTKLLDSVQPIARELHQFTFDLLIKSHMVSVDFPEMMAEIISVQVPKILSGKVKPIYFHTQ
Summary of the method: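 Radioligand binding to chimpanzee AR expressed in Sf9/Sf21 cells, cell-free, measured 72 h after dosing by lysate-based scintillation counting. Loss of signal vs DMSO; initial duplicate screen at 25 uM, actives retested in concentration series.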

[4] = biological target: Estrogen receptor (Homo sapiens) (UniProt P03372); test: NVS_NR_hER: NovaScreen (NVS) Nuclear Receptor Binding Assay for human Estrogen Receptor (ER) (AID 2283348)
Sequence of Estrogen receptor (Homo sapiens) (P03372 whole entry, looked up, the tested form may be a part): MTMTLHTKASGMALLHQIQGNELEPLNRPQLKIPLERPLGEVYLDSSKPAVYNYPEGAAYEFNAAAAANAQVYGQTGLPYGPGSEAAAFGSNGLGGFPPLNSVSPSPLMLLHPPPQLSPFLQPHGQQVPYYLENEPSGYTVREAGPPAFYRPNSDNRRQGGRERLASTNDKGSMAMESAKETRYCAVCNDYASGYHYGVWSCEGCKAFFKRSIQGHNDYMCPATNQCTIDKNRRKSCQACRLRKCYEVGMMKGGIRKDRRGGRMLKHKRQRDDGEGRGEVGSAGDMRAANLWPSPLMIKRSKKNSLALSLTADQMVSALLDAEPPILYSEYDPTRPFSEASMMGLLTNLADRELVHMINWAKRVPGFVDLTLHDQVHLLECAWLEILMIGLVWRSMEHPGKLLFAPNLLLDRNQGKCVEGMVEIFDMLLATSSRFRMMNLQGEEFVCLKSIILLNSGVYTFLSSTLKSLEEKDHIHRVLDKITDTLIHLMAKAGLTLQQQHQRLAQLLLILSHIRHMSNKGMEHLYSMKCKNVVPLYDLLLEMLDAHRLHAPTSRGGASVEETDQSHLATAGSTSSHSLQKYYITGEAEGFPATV
Summary of the method: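 Radioligand competitive displacement binding to estrogen receptor from MCF7 extract, cell-free; 18 h after dosing, scintillation read-out. Primary screen in duplicate at 25 uM; actives followed up in concentration series; loss of signal vs DMSO.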

[5] = biological target: Estrogen receptor (Homo sapiens) (UniProt P03372); test: OT_ER_ERaERa_1440: Odyssey Thera (OT) 24-hour HEK293T Protein-Complementation Assay for Estrogen Receptor-alpha/-alpha Homodimer (AID 2283349);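 note: hits raise fluorescence above DMSO for agonists and antagonists alike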
Summary of the method: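 HEK293T cells stably expressing the human ER alpha ligand-binding domain (aa 310-547) as a homodimer PCA were dosed for 24 hours. Fluorescence intensity was read by laser scanning cytometry, and gain of signal was fitted relative to DMSO vehicle.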

[6] = biological target: Sodium channel protein type 1 subunit alpha (Rattus norvegicus) (UniProt P04774); test: NVS_IC_rNaCh_site2: NovaScreen (NVS) Ion Channel Assay for rat Sodium Channel, Site 2 (NaCh) (AID 2283322);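 note: hit means loss of radioligand binding signal relative to DMSO so AC50 marks displacement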
Summary of the method: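 Membranes: rat forebrain. Format: competitive radioligand displacement, filter separation, scintillation readout, 1 h exposure. Primary screen in duplicate at 25 uM; actives retested in concentration series.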

[7] = biological target: D(1A) dopamine receptor (Homo sapiens) (UniProt P21728); test: NVS_GPCR_hDRD1: NovaScreen (NVS) G Protein-Coupled Receptor Assay for human Dopamine Receptor D1 (DRD1) (AID 2283269)
Sequence of D(1A) dopamine receptor (Homo sapiens) (P21728 whole entry, looked up): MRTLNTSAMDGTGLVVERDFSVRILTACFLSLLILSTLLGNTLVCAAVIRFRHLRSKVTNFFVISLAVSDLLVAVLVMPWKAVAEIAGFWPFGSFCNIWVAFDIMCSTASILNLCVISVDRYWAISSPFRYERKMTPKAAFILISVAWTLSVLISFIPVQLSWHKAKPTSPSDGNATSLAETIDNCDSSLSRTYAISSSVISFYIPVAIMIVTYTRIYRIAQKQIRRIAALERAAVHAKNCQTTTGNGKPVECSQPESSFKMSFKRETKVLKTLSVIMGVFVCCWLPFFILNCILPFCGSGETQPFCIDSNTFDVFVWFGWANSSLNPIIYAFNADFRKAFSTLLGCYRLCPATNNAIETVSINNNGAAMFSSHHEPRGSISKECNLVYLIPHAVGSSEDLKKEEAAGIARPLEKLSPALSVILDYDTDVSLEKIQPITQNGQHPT
Summary of the method: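 Cell-free competition with radioligand, filter-trapped and scintillation-counted 1 h post-dose, using HEK293-derived human D1 preparation. Duplicate single-point testing at 25 uM first, then concentration series for actives; DMSO served as baseline, loss-of-signal scored.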

[8] = biological target: rat Gamma-Aminobutyric Acid Type A Receptor, Non-Selective (GABAR-NonSelective), Gabra1 (gene 29705) (UniProt P62813); test: NVS_LGIC_rGABAR_NonSelective: NovaScreen (NVS) Ligand-Gated Ion Channel Assay for rat Gamma-Aminobutyric Acid Type A Receptor, Non-Selective (GABAR-NonSelective) (AID 2283326)
Summary of the method: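 Radioligand displacement on rat whole-brain extract, 1 h, filter scintillation readout; signal loss fitted versus DMSO. Primary screen in duplicate at 25 uM; hits (e.g. ≥30% inhibition) retested in concentration-response up to 50 uM.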

[9] = biological target: human Adenosine A2a Receptor (AdoRA2a), ADORA2A (gene 135) (UniProt P29274); test: NVS_GPCR_hAdoRA2a: NovaScreen (NVS) G Protein-Coupled Receptor Assay for human Adenosine A2a Receptor (AdoRA2a) (AID 2283256)
Sequence of human Adenosine A2a Receptor (AdoRA2a), ADORA2A (gene 135) (P29274 whole entry, looked up): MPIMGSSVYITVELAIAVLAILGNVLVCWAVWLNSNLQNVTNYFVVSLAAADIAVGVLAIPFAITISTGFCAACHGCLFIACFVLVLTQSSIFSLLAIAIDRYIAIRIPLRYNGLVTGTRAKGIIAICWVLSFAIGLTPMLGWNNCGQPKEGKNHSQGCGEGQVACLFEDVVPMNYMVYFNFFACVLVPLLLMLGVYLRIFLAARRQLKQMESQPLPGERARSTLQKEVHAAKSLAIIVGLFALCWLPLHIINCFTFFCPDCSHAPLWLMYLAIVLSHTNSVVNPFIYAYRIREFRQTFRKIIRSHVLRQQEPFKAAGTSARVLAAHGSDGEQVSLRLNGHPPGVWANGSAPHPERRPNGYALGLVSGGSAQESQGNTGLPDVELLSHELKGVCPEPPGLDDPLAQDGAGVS
Summary of the method: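 Radioligand displacement on HEK293-derived membrane protein, cell-free; filter-based scintillation counting 1.5 hours after dosing, loss of signal vs DMSO. Single-point duplicate screen at 25 uM, actives retested in concentration series.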

[10] = biological target: human Neurokinin, NK2 Receptor, TACR2 (gene 6865) (UniProt P21452); test: NVS_GPCR_hNK2: NovaScreen (NVS) G Protein-Coupled Receptor Assay for human Neurokinin, NK2 Receptor (AID 2283278);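 note: actives reduce bound radioligand signal relative to DMSO baseline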
Sequence of human Neurokinin, NK2 Receptor, TACR2 (gene 6865) (P21452 whole entry, looked up): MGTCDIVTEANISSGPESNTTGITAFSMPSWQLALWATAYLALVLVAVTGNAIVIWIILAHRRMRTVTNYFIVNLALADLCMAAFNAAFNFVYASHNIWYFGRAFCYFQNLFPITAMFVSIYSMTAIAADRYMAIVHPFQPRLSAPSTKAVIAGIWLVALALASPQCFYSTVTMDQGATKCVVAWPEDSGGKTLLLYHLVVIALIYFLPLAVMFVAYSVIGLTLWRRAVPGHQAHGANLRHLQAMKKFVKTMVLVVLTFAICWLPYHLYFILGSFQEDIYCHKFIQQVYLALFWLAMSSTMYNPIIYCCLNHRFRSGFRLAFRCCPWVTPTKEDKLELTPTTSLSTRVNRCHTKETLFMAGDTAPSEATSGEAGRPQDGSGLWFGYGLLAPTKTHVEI
Summary of the method: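 Cell-free radioligand binding using receptor protein extracted from CHO cells; readings taken 4 hours after chemical dosing by filter-based scintillation counting. Primary screen ran single concentration (25 uM) in duplicate; actives followed up in concentration series, loss-of-signal versus DMSO baseline.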

[11] = biological target: human Opioid Receptor Mu (Opiate Mu), OPRM1 (gene 4988) (UniProt P35372); test: NVS_GPCR_hOpiate_mu: NovaScreen (NVS) G Protein-Coupled Receptor Assay for human Opioid Receptor Mu (Opiate Mu) (AID 2283290);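 note: hits lower bound tracer signal versus DMSO meaning displacement of the ligand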
Sequence of human Opioid Receptor Mu (Opiate Mu), OPRM1 (gene 4988) (P35372 whole entry, looked up): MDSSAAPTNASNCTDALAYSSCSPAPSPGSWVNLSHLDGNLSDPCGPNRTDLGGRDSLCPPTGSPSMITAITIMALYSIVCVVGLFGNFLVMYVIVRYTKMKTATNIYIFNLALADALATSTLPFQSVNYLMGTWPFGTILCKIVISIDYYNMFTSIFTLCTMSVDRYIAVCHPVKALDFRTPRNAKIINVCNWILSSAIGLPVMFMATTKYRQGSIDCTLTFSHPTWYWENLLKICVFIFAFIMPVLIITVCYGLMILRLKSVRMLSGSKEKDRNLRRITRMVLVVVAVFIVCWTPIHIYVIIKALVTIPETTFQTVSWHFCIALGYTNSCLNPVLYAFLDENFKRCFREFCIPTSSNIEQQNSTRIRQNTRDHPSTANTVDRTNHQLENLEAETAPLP
Summary of the method: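 Primary screen in duplicate at 25 uM, with actives followed in concentration series. CHO-derived receptor membranes, cell-free; bound radioligand read by scintillation counting after filtration at 2.5 h, decrease scored against DMSO.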

[12] = biological target: rat Peripheral-type Benzodiazepine Receptor (PBR), Tspo (gene 24230) (UniProt P16257); test: NVS_MP_rPBR: NovaScreen (NVS) Membrane Protein Assay for rat Peripheral-type Benzodiazepine Receptor (PBR) (AID 2283335)
Sequence of rat Peripheral-type Benzodiazepine Receptor (PBR), Tspo (gene 24230) (P16257 whole entry, looked up): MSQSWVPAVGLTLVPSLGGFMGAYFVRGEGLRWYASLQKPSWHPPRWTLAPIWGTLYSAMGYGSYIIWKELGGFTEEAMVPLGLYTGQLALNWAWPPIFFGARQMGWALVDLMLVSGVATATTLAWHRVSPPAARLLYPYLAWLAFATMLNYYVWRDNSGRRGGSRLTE
Summary of the method: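 Rat kidney membranes; radioligand binding with displacement, filter-based scintillation counting, 1 h incubation. Primary screen in duplicate at 25 uM, actives followed in concentration series; loss of binding vs DMSO.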

[13] = tested on: 5-hydroxytryptamine receptor 2C (pig); test: NVS_GPCR_p5HT2C: NovaScreen (NVS) G Protein-Coupled Receptor Assay for pig Serotonin, 5-Hydroxytryptamine Receptor 2C (5HT2C) (AID 2283288)
Summary of the method: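 Pig choroid plexus membranes; radioligand competitive binding, filter-based scintillation counting, read 1 h after dosing. Primary screen in duplicate at 25 uM; actives then run as concentration series; loss of signal versus DMSO baseline.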

[14] = biological target: Muscarinic acetylcholine receptor M2 (Homo sapiens) (UniProt P08172); test: NVS_GPCR_hM2: NovaScreen (NVS) G Protein-Coupled Receptor Assay for human Muscarinic, M2 Receptor (AID 2283273)
Sequence of Muscarinic acetylcholine receptor M2 (Homo sapiens) (P08172 whole entry, looked up): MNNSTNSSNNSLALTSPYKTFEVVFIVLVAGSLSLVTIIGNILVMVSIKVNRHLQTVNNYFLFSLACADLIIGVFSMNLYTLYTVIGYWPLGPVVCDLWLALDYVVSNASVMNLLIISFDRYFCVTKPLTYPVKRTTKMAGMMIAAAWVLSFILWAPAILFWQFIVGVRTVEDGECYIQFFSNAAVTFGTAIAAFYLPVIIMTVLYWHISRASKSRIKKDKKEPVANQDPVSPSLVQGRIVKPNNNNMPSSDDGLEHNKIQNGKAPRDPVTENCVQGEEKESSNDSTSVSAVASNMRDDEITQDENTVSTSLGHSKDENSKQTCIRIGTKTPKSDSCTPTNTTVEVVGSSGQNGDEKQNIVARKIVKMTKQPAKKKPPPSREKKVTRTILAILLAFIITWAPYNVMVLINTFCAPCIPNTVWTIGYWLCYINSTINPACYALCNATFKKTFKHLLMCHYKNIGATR
Summary of the method: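 Radioligand displacement on human M2 receptor membranes from CHO cells, 1 h incubation, filtration with scintillation counting. Primary screen in duplicate at 25 uM; actives retested in concentration series; loss of signal fitted versus DMSO.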

[15] = NVS_IC_rCaBTZCHL: NovaScreen (NVS) Ion Channel Assay for Calcium Channel, Type L, Benzothiazepine Site (CaBTZCHL) (AID 2283337)
Summary of the method: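 Radioligand displacement at the benzothiazepine site using rat cortical membranes; bound label measured by filtration and scintillation counting 1.5 h after dosing. Single-point 25 uM in duplicate, then concentration series; DMSO baseline.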

[16] = biological target: rat Neonicotinoid receptor (NNR), Chrna7 (gene 25302) (UniProt Q05941); test: NVS_LGIC_rNNR_BungSens: NovaScreen (NVS) Ligand-Gated Ion Channel Assay for rat Neonicotinoid receptor (NNR) (AID 2283315)
Summary of the method: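 Radioligand displacement binding on rat cortical membranes, 2.5 h incubation, filtration and scintillation counting. Loss of specific binding fitted relative to DMSO.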

[17] = biological target: human Adenosine A1 Receptor (AdoRA1), ADORA1 (gene 134) (UniProt P30542); test: NVS_GPCR_hAdoRA1: NovaScreen (NVS) G Protein-Coupled Receptor Assay for human Adenosine A1 Receptor (AdoRA1) (AID 2283254)
Summary of the method: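 Radioligand competition binding on human cortical membranes, 1 h after compound addition; bound radioactivity read by filtration and scintillation counting. Loss of signal versus DMSO baseline scored as displacement; primary screen duplicate at 25 uM, actives retested in concentration series.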

C=C1C[C@H]2[C@@H]3C=C(C)C4=CC(=O)CC[C@]4(C)[C@H]3CC[C@]2(C)[C@@]1(OC(C)=O)C(C)=O
outcome [1]: inactive
outcome [2]: inactive
AC50 [3]: 0.33 µM (active)
AC50 [4]: 18.5 nM (active)
outcome [5]: inactive

C=Cc1cccc(C)c1
outcome [6]: inactive

C=C(C)C(=O)OCCCCCCCCCCCC
outcome [7]: inactive

Nc1ccc(C(=O)O)cc1
AC50 [8]: 2.62 µM (active)
outcome [5]: inactive

Cn1ccnc1
outcome [9]: inactive

c1ccc2sc(SSN3CCOCC3)nc2c1
AC50 [10]: 3.65 µM (active)

Cc1cc(C)c(C=O)c(C)c1
outcome [7]: inactive

CC/C=C\C/C=C\C/C=C\CCCCCCCC(=O)OC
AC50 [7]: 14 µM (active)
AC50 [11]: 16.1 µM (active)
AC50 [12]: 13.3 µM (active)

Cc1ccc([N+](=O)[O-])cc1N
outcome [13]: inactive
AC50 [8]: 13.8 µM (active)
AC50 [3]: 20.8 µM (active)
outcome [5]: inactive

c1ccc(-c2nc3ccccc3[nH]2)cc1
outcome [9]: inactive

CCCCCCCCC(CO)CCCCCC (configuration not stated)
outcome [14]: inactive
outcome [15]: inactive
outcome [5]: inactive

Oc1ccc(-c2ccccc2)c(Cl)c1
outcome [1]: inactive
outcome [2]: inactive
AC50 [3]: 14.1 µM (active)
outcome [4]: inactive
outcome [5]: inactive

CCCCNC(=S)NCCCC
outcome [1]: inactive
AC50 [12]: 5.23 µM (active)
outcome [5]: inactive

CCCCNS(=O)(=O)c1ccccc1
outcome [1]: inactive
AC50 [12]: 25 µM (active)
outcome [5]: inactive

CC(C)[N+](C)(CCOC(=O)C1c2ccccc2Oc2ccccc21)C(C)C
AC50 [14]: 2.29 nM (active)
AC50 [10]: 17.7 µM (active)
AC50 [16]: 9.05 µM (active)
AC50 [6]: 10.1 µM (active)

CC(c1cc(C(C)(C)C)cc(C(C)(C)C)c1O)c1cc(C(C)(C)C)cc(C(C)(C)C)c1O
outcome [7]: inactive

Cc1cc(C)n(CO)n1
outcome [7]: inactive
outcome [4]: inactive
outcome [5]: inactive

Nc1nc(N)nc(-c2ccccc2)n1
AC50 [17]: 6.11 µM (active)
AC50 [9]: 3.01 µM (active)
outcome [6]: inactive
outcome [2]: inactive

Cc1c(O)cccc1O
outcome [14]: inactive

Cc1c[nH]c(=O)[nH]c1=O
outcome [9]: inactive

[Cl][Sc]([Cl])[Cl]
outcome [7]: inactive
outcome [10]: inactive

CCCCCCCCCCCCCc1ccccc1
outcome [17]: inactive
outcome [7]: inactive

CC(C)CCCCCOC(=O)CS
AC50 [11]: 39.8 µM (active)

CCOC(=O)/C=C\C(=O)OCC
outcome [10]: inactive
outcome [2]: inactive
AC50 [3]: 5 µM (active)

O=C(OCc1ccccc1)c1ccc(O)cc1
outcome [1]: inactive
AC50 [12]: 3.77 µM (active)
AC50 [2]: 1.18 µM (active)
AC50 [3]: 25 µM (active)
AC50 [4]: 212 nM (active)
AC50 [5]: 37.3 µM (active)
